Only some compounds are listed: those with a hit (about 10% of all), similar ones and a draw of the others.
GPT2 inh: Primary qHTS assay for inhibitors of Glutamate pyruvate transaminase 2 (GPT2); Alanine aminotransferase 2 (Homo sapiens), Q8TD30; Recombinant GPT2, coupled pyruvate oxidase/HRP Amplex Red fluorescence; Potency, µM (highest dose often 57.7 µM), hits mostly inhibitors; hit rate 0.25% among 100,000; AID 1671188, 2021; note: nearly all actives have a fitted effect of over 60% in size
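Recombinant GPT2 (10ng/uL) with 250uM a-KG and 2mM L-alanine, 30 min at room temperature, in HEPES pH 7.5 buffer. Pyruvate detected by pyruvate oxidase/HRP/Amplex Red fluorescence after 30 min in the dark; AOA (50uM) as positive control.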
FLuc inh: Firefly luciferase inhibition profiling of diverse chemical library using quantitative high-throughput screening; purified P. pyralis luciferase, luminescence, biochemical; hit rate 2.5% among 76,000; Potency, µM (highest dose often 115 µM), hits mostly inhibitors; Luciferin 4-monooxygenase (Photinus pyralis), P08659; note: nearly all actives have a fitted effect of over 65% in size
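FLuc 10nM, D-luciferin 10uM, ATP 10uM, Mg acetate 10mM, Tris acetate pH 7.5, Tween/BSA; cpd qHTS; enzyme added last; CCD luminescence.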
HEK cytotox: Cytotoxic Profiling in HEK 293 Cell Line of Diverse Libraries Using Quantitative High-Throughput Screening; HEK 293 viability, ATP luminescence (CellTiter-Glo), 48-72 h; Potency, µM (series often up to 115 µM), hits mostly inhibitors; hit rate 6.6% among 94,000; AID 1345083, 2018; note: nearly all actives have a fitted effect of over 60% in size
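Viability of HEK 293 cells, plated at 250 cells/well, was judged by cellular ATP after compound treatment for 48 or 72 hr. Luminescence was imaged 10 min after CellTiter-Glo addition at room temperature.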
hNpr1 antagonist: Natriuretic polypeptide receptor (hNpr1) antagonism - Primary qHTS; Atrial natriuretic peptide receptor 1 (Homo sapiens), P16066; HEK293 hNpr1 GloSensor cGMP, ANP-stimulated luminescence; Potency, µM (series often up to 46.3 µM), usual class: inhibitors; hit rate 1.6% among 76,000; AID 1347048, 2019; calls by dose curve; note: nearly all actives have a fitted effect of over 60% in size
Target sequence (P16066 whole entry, looked up): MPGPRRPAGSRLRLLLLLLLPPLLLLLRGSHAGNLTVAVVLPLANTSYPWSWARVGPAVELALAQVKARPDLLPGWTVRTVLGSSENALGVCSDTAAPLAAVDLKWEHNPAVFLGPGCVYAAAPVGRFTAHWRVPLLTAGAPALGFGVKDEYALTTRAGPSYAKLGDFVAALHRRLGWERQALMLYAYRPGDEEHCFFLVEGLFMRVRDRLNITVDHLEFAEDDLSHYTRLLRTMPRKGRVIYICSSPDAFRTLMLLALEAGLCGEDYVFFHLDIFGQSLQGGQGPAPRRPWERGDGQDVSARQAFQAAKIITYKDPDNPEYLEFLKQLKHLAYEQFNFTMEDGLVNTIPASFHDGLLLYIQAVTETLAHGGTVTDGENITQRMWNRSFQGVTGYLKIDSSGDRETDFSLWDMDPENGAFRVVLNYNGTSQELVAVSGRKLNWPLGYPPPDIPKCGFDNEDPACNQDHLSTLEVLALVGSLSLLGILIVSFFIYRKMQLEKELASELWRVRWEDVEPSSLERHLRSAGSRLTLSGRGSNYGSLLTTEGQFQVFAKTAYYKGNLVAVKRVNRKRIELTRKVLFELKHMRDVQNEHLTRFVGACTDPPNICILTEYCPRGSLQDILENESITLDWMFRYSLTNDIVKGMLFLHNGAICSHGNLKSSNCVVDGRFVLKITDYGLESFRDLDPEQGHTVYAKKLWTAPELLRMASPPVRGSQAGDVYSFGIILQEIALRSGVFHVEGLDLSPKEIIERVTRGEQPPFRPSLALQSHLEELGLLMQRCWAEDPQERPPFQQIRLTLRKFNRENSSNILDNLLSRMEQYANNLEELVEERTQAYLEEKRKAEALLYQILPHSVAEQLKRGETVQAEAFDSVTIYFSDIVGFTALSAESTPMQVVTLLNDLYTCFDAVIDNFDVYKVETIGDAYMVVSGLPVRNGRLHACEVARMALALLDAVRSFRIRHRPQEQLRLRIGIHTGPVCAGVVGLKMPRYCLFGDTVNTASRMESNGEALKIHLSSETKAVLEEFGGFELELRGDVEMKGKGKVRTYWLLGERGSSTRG
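Compound pre-incubated 30 min at room temperature on GloSensor-loaded HEK293 cells stably carrying hNpr1 and the pGS-40F cGMP biosensor. Stimulation uses hNppA at 0.1 nM final; luminescence is taken at baseline and 20 min post-agonist.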
3T3 cytotox: Cytotoxic Profiling in NIH 3T3 Cell Line of Diverse Libraries Using Quantitative High-Throughput Screening | NIH 3T3 viability, CellTiter-Glo ATP luminescence, 48-72 h | Potency, µM (top dose mostly 96.7 µM), hits mostly inhibitors | hit rate 4.3% among 94,000; note: nearly all actives have a fitted effect of over 55% in size
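Luminescent ATP readout (CellTiter-Glo, 10 min RT) after 48 or 72 hr compound exposure of NIH 3T3 cells seeded at 400 cells/well in 1536-well format; quantitative HTS.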
Large screens that a line does not name were inactive; ! = a repeat was not active. Unless noted, calls come from the whole dose curve; as a rule, active = well fitted curve in the direction sought with a large enough effect; inconclusive = small, poorly fitted or top-dose-only effect, or another doubt; inactive = no such curve, though single readings can be large; an effect the other way counts as inactive or inconclusive.

COc1cccc(-c2nc3cc4c(cc3cc2CN2CCOCC2)OCO4)c1OC	HEK cytotox inconclusive
COC(=O)[C@@H]1C[C@@H](NC(=O)C2CCN(C(=O)CC(C)C)CC2)CN1C	none
COc1cccc(-c2cccc(CN3CCCC3C(=O)NCc3ccc(Cl)cc3)c2)c1 (stereo not given)	HEK cytotox 39.8µM, 3T3 cytotox 39.8µM (no result: GPT2 inh, FLuc inh, hNpr1 antagonist)
O=C1COc2ccc(-c3cc4ccccc4o3)nc2CN1CCOc1ccccc1	HEK cytotox inconclusive, hNpr1 antagonist inconclusive, 3T3 cytotox inconclusive
CN1c2cc(C(=O)Nc3ccc(Oc4ccccc4)cc3)ccc2C(=O)N2CCCCCC21 (stereo not given)	FLuc inh inconclusive, HEK cytotox 10µM, hNpr1 antagonist inconclusive, 3T3 cytotox inconclusive
NCC(=O)N1Cc2ccccc2CC2(CCCN(CC3CCCC3)C2)C1 (stereo not given)	HEK cytotox inconclusive, 3T3 cytotox inconclusive (no result: FLuc inh, hNpr1 antagonist)
CN1C[C@H](C(=O)NCCOc2ccccc2)C[C@H]1c1cccc(C(F)(F)F)c1	HEK cytotox 100µM, 3T3 cytotox inconclusive
COc1ccc(CNC(=O)[C@@H]2Cc3c[nH]c4cccc(c34)[C@H](CC(C)C)N2)cc1	HEK cytotox 79µM, 3T3 cytotox 45µM
CCOC(=O)C1CCN(C(=O)C2CCc3nnc(C4CC4)n32)CC1 (stereo not given)	none (no result: FLuc inh, hNpr1 antagonist)
O=C(NCc1ccncc1)C1CN(Cc2ccc(Br)cc2)CC12CCOCC2 (stereo not given)	none
OC(c1cccc(C(F)(F)F)c1)c1nc(Nc2ccc(F)cc2F)n[nH]1 (stereo not given)	HEK cytotox 79µM, 3T3 cytotox 71µM
COc1cccc(C(O)c2nc(C(=O)Nc3ccc4c(c3)NC(=O)CO4)c(C)o2)c1 (stereo not given)	FLuc inh 63µM, HEK cytotox 89µM, 3T3 cytotox inconclusive
CCCCCC(=O)Nc1nc2c(s1)C[C@@H]1[C@](C)(CO)[C@H](O)CC[C@@]1(C)[C@@H]2CC(=O)N[C@H](C)c1ccccc1	HEK cytotox 40µM, 3T3 cytotox inconclusive
Cc1nn2c(c1-c1ccccc1N1CCCC1)N(C(=O)c1ccc(F)cc1)CCC2	HEK cytotox 71µM, 3T3 cytotox inconclusive
COc1ccc(S(=O)(=O)NC[C@@H]2C=C(C)[C@H](CC(=O)N3CCN(C)CC3)C[C@H]2C(C)C)cc1	HEK cytotox inconclusive, 3T3 cytotox inconclusive
Cc1cnc(C)c(-c2cc(O)c3c(c2)CN(C(=O)c2cc(C)[nH]n2)CCO3)n1	none
CC(C)Oc1ccc(CNC(=O)C2(Cc3cccnc3)CCCCC(=O)N2)cc1 (stereo not given)	FLuc inh inconclusive, HEK cytotox inconclusive
Cn1cc(CN2CCNc3cc(Nc4ccccc4)ncc3C2)cn1	FLuc inh 28µM, 3T3 cytotox inconclusive
Cc1ccc(-n2nc(C)c([C@H]3C=C[C@@H](OC(=O)Nc4cccc(F)c4)C3)c2C)cc1Cl	GPT2 inh inconclusive, HEK cytotox inconclusive, 3T3 cytotox inconclusive
CCCc1nc(C)cc(N2CCC(NCCc3ccc(Cl)cc3)CC2)n1	HEK cytotox 14.1µM, 3T3 cytotox inconclusive
Cc1c(CNC(=O)c2ccc3nc(-c4ccc(F)cc4)cn3c2)cnn1C	FLuc inh 45µM, HEK cytotox inconclusive
COc1ccc(F)cc1-c1cccc(C(=O)NCCNC(=O)c2ccc(C(F)(F)F)cc2)c1	HEK cytotox inconclusive, 3T3 cytotox inconclusive (no result: FLuc inh, hNpr1 antagonist)
Clc1ccc(CNC2(Cc3cc(COc4ccccc4)on3)COC2)cc1	GPT2 inh inconclusive, HEK cytotox 79µM, 3T3 cytotox inconclusive
Cc1nn(-c2ccc(C(F)(F)F)cc2)c(C)c1[C@@H]1C=C[C@@H](NC(=O)c2cccs2)C1	FLuc inh inconclusive, HEK cytotox inconclusive, 3T3 cytotox 28µM
CCS(=O)(=O)N(C1CC1)C1CCOC2(CCN(C(=O)NCCc3ccccc3)CC2)C1 (stereo not given)	HEK cytotox inconclusive
CN1CCC(NC(=O)C2(C)CN(C)Cc3ccc(Nc4ccccc4)nc32)CC1 (stereo not given)	HEK cytotox inconclusive, 3T3 cytotox inconclusive
Cc1ccc(-c2nc(C(=O)NCc3cc(F)cc(F)c3)no2)cc1	HEK cytotox 31.6µM, 3T3 cytotox inconclusive
COc1ccc(CNC(=O)c2sc3nc(C)cc(C)c3c2N)cc1	none (no result: FLuc inh, HEK cytotox, hNpr1 antagonist, 3T3 cytotox)
COc1ccccc1CN1CCC2(CC1)OC(=O)N(Cc1ccccc1F)C2(C)c1ccccc1 (stereo not given)	HEK cytotox 35µM, 3T3 cytotox 28µM
O=C(C1CCCN(Cc2cccc(-c3cccs3)c2)C1)N1CCOCC1 (stereo not given)	HEK cytotox inconclusive (no result: FLuc inh, hNpr1 antagonist)
CC1=C[C@@H](CNC(=O)[C@@H]2CCCC[C@@H]2C(=O)O)[C@H](C(C)C)C[C@H]1Cc1nc2c(C)cccc2[nH]1	none
CN(C)C(C(=O)NCc1nnc2n1CCCC2)c1cccc(F)c1 (stereo not given)	none
O=C(NC[C@H]1Cn2c(-c3ccc(Cl)cc3)cnc2CO1)Nc1ccccc1	HEK cytotox 63µM, hNpr1 antagonist inconclusive, 3T3 cytotox inconclusive
CC(C)CC(=O)Nc1ccc2c(c1)CCC(=O)N2CC(C)C	HEK cytotox inconclusive
COc1ccc(C(=O)NCCC2CCN(C(=O)Nc3ccccc3)CC2)cc1	FLuc inh inconclusive
c1coc(-c2ccnc3nc(-c4cccs4)nn23)c1	3T3 cytotox 35µM
O=C(Cc1cccc(F)c1)NC1CCN(c2cc(-c3ccc(Cl)cc3)[nH]n2)CC1	HEK cytotox inconclusive, 3T3 cytotox inconclusive
O=C(c1cccc2cnccc12)N1CCCC2(C=Cc3ccccc3O2)CC1 (stereo not given)	HEK cytotox 44.7µM, 3T3 cytotox inconclusive
c1cc(-c2ccco2)cc(-c2nc(C3CCOC3)no2)c1 (stereo not given)	FLuc inh 45µM, 3T3 cytotox inconclusive
CN1c2cc(C(=O)NCc3cccs3)ccc2C(=O)N2CCCCC21 (stereo not given)	FLuc inh 25µM, HEK cytotox inconclusive
COc1ccc(CC(=O)N2CCC3(C2)C(=O)N(CCc2ccccc2)c2ccccc23)cc1 (stereo not given)	HEK cytotox 40µM!, 3T3 cytotox inconclusive
COc1ccc(NC(=O)Cc2ccc(N(Cc3cccc(F)c3)C(=O)c3ccco3)cc2)cc1	HEK cytotox inconclusive, 3T3 cytotox inconclusive
COc1cccc(-c2ccc(CN3CCCC(NC(=O)c4ccccc4)C3)cc2)c1 (stereo not given)	HEK cytotox 22µM, 3T3 cytotox 40µM (no result: FLuc inh, hNpr1 antagonist)

Bioassay records from PubChem.
